# Shiga inhibitor: inhibitors of Shiga toxin in Vero cells; hit rate 9.2% among 290,000; inhibition, % at 38.7 µM; Vero cells, Shiga toxin protein synthesis inhibition reporter; in the data active = inhibition mostly above about 28%, no sharp cut-off; inactive = mostly below about 43%; note: 0% is about no effect
# Pf growth 96h: P. falciparum growth inhibition at 96 hour, primary screen for plastid delayed-death inhibitors; P. falciparum luciferase reporter growth, 96 h; AID 504834; hit rate 6.9% among 320,000; Potency, µM (top dose mostly 28.7 µM), inactives show top-dose activity change, negative = inhibition, actives largely listed as inhibitors; note: potency is the fitted concentration of half-maximal effect; % is set by controls: 0 for no effect and ±100 for the full control effect
#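 Compounds incubated with erythrocytes infected by luciferase-expressing P. falciparum (2% hematocrit, 0.05% parasitemia final) for 96 hours, 37 C in 5% CO2. Growth inhibition scored as decreased luciferase luminescence.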
# CHX counter: counter-screen for Shiga toxin inhibitors: cycloheximide protein synthesis inhibition | cell reporter, cycloheximide protein synthesis inhibition counterscreen | hit rate 12% among 300,000 | max response, % | AID 2314; in the data active = max response mostly above about 13%, no sharp cut-off; inactive = mostly below about 14%; note: read at 38.3 µM for the half of the compounds with a filed dose; 0% is about no effect
# AMA1 RON2 block: disrupts binding of P. falciparum AMA1 to RON2; AlphaScreen AMA1-biotinylated RON2 peptide binding; Potency, µM (series often up to 58.2 µM), for inactives: at the top dose activity change, negative = inhibition, most hits filed as inhibitors; hit rate 0.2% among 360,000; AID 720542;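 note: potency is the fitted concentration of half-maximal effect; 0% = vehicle wells and -100% = peptide control; nearly all actives have a fitted effect of over 45% in size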
#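 AMA1 (3D7) with his tag at 25 nM final met compounds first, then biotinylated RON2 peptide at 25 nM; detection used donor plus acceptor beads, 10 µg/mL apiece, read by AlphaScreen after 30 min at room temperature.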
# Pf growth 48h: P. falciparum growth inhibition at 48 hours (one generation); P. falciparum luciferase growth in erythrocytes, 48 h; Potency, µM (series often up to 28.7 µM), for inactives: at the top dose activity change, negative = inhibition, hits mostly inhibitors; hit rate 5.9% among 310,000; AID 504832; note: potency is the fitted concentration of half-maximal effect; % is set by controls: 0 for no effect and ±100 for the full control effect
#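 Luminescence readout; reporter = integrated firefly luciferase in P. falciparum. RBC culture at 2% hematocrit, 0.1% parasitemia final, 37 C/5% CO2; decreased signal taken as growth inhibition.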
# SARS PLpro yeast: SARS-CoV PLP inhibition in yeast. hit rate 0.19% among 330,000. AID 485353. Potency, µM (doses to about 32.9 µM), without a hit: at the top dose activity, positive = growth rescue, hits mostly activators. S. cerevisiae expressing SARS-CoV PLpro, growth rescue; calls by dose curve; note: potency is the fitted concentration of half-maximal effect; 0% is about no effect; nearly all actives have a fitted effect of over 55% in size
# Active calls of the source: *; ? = inconclusive; · = no result shown; ! = not confirmed by another sample; [ ] = remark or other dose. An excerpt weighted towards active compounds, which were near 19% of everything screened. Unless noted, calls come from the whole dose curve; as a rule, active = well fitted curve in the direction sought with a large enough effect; inconclusive = small, poorly fitted or top-dose-only effect, or another doubt; inactive = no such curve, though single readings can be large; an effect the other way counts as inactive or inconclusive.
SMILES,Shiga inhibitor,Pf growth 96h,CHX counter,AMA1 RON2 block,Pf growth 48h,SARS PLpro yeast
CSc1cccc(NC(=O)/C=C/c2ccco2)c1,110*,55%,55*,-2%,142%,-6%
CC(C)NC(=O)C1(C)CCN1Cc1ccc(Cl)cc1 (stereo unspecified),·,·,·,-2%,·,·
O=C(Nc1ccc2oc(-c3ccncc3)nc2c1)c1c(F)c(F)c(F)c(F)c1F,-6,8%,1,-20%,7%,0%
CC(C)(C)C(=O)Nc1ccc(/C=C/C(=O)c2ccco2)cc1,·,?,25*,0%,-1%,-2%
O=C(NCC1CCOCC1)c1cc(COc2cccc(C(F)(F)F)c2)on1,-2,-3%,-3,7%,18%,-3%
CN(C)C(=O)c1ccc(COc2ccccc2Br)o1,86*,?,43*,-4%,108%,-10%
CSc1ccccc1NC(=O)c1cc(-c2ccco2)on1,55*,69%,18*,-6%,42%,-22%
CCOC(=O)c1ccc(N[C@@H]2CCN3C(=O)c4ccccc4[C@@H]3C[C@H]2O)cc1,·,·,·,0%,·,18%
COc1ccc(CNCc2cc3c(C(C)(C)C)nn(-c4ccccc4)c3[nH]c2=O)cc1,35,·,4,68%,0.83µM*,1%
COc1cc(-c2nc(Cc3ccccc3Cl)no2)cc(OC)c1OC,-3,?,-5,0%,-6%,-14%
Clc1ccc(-n2c(SC/C=C/c3ccccc3)nnc2-c2cccnc2)cc1,-12,·,-4,-28%,12µM*,-13%
N=c1c(C(=O)NC2CCCCC2)cc2c(=O)n3ccccc3nc2n1Cc1ccc(F)cc1,3,?,-5,-2%,2.1µM*,0%
O=C(Nc1ccc(NC(=O)c2cccs2)cc1Cl)c1ccco1,96*,13%,38*,-12%,86%,-3%
CC(C)(C)C(=O)[C@@H]1[C@@H]2C(=O)N(C3CCCCC3)C(=O)[C@@H]2[C@H]2c3ccccc3C=CN12,23,15µM*,2,24%,·,-2%
CN(c1ccc(C(=O)N2CCOCC2)cc1)S(=O)(=O)c1ccc(Cl)cc1,34*,15%,10*,-8%,-20%,10%
Cc1cc(OCCCC(=O)N2CCCCC2)cc(C)c1Cl,32*,-9%,13*,7%,23%,-5%
O=C(NCCN1CCOCC1)C(=O)NCC1OCCN1S(=O)(=O)c1ccc(Br)cc1 (stereo unspecified),-10,5%,1,7%,-2%,-4%
Cc1ccc(Oc2nc3ccccn3c(=O)c2/C=C(\C#N)C(=O)NC2CCS(=O)(=O)C2)c(C)c1 (stereo unspecified),4,10µM*,-2,-5%,?,3%
CCN(C(=O)CSc1nc2cc(S(=O)(=O)N(CC)CC)ccc2o1)C1CCS(=O)(=O)C1 (stereo unspecified),6,?,-2,4%,?,-2%
CC(=O)n1cc([C@@H]2C=C(C(=O)N3CCN(Cc4ccccc4)CC3)O[C@H](OCc3ccc(CO)cc3)C2)c2ccccc21,-5,3.3µM*,-1,-16%,0.93µM*,0%
COC(=O)c1ccc(OC(=O)C23CCC(C)(C(=O)O2)C3(C)C)cc1 (stereo unspecified),-10,-10%,1,-3%,9%,-1%
COc1ccc(/C=N/NC(=O)c2cc(=O)[nH]c3ccccc23)cc1OC,22,63%,-3,12%,-10%,1%
COc1ccc(C(=O)Nc2nnc(SCC(=O)NC3CCCC3)s2)c(OC)c1,96*,130%,42*,22%,114%,1%
COc1ccccc1N/C(N)=N/c1nc(CSc2ccc(C)cc2)cc(=O)[nH]1,-6,?,-4,36%,0%,2%
COc1ccccc1N1CCN(C2CCCN(C(=O)c3snnc3C)C2)CC1 (stereo unspecified),-8,13µM*,-11,-5%,0%,5%
SMILES,Shiga inhibitor,Pf growth 96h,CHX counter,AMA1 RON2 block,Pf growth 48h,SARS PLpro yeast
COc1ccc(-c2csc(NC(=O)CSCC(=O)Nc3cc(C)on3)n2)cc1,·,0%,·,7%,44%,-1%
COc1ccc(COC(=O)c2ccc(Br)c(S(=O)(=O)N3CCOCC3)c2)cc1F,·,?,·,-26%,3.3µM*,-13%
O=C(NC(=S)Nc1ccc2oc(=O)ccc2c1)c1cccc(Cl)c1,-6,20%,-2,31%,7%,-16%
O=C1C[C@H](NC(=O)OCc2ccccc2)CO1,·,31%,·,6%,14%,-1%
CC(C)(C)NC(=O)C(c1ccco1)N(C(=O)Cn1nnc(-c2ccc(F)cc2)n1)c1ccccc1F (stereo unspecified),7,1%,-1,-24%,?,4%
c1cncc(-c2nc3ccccc3[nH]2)c1,71*!,0%,37*!,-1%,72%,-1%
Cc1ccc(C(=O)Cc2ccccc2)cc1,·,·,·,64%,·,·
Cc1cccc(C2c3[nH]c4ccccc4c3CCN2C(=O)c2cn(C)c3ccccc3c2=O)n1 (stereo unspecified),-4,?,-2,-7%,?,-1%
CC(=O)c1c(C)[nH]c(C(=O)NCCN2CCC(C)CC2)c1C,5,12µM*,1,8%,-5%,7%
Cc1cccnc1NC(=O)NC(=O)c1ccc(C(C)(C)C)s1,63*,31%,38*,8%,?,-5%
O=C(COC(=O)c1cnccn1)Nc1ccc(Cl)cn1,·,5%,·,-1%,25%,2%
Cc1ccc(CNC(=O)CSc2ccsc2[N+](=O)[O-])cc1,72*,?,54*,26%,-43%,-2%
Cc1ccc(NS(=O)(=O)c2ccc(C(=O)N3CCCCCC3)cc2)cc1,·,?,·,-8%[11.6 µM],10µM*,3%
COc1ccc(OC2CCN(S(=O)(=O)c3ccc(F)cc3)CC2)cc1,8,-19%,3,0%,-20%,-2%
Cc1cc(Cl)c2oc(C(=O)N(CCO)Cc3ccccc3)c(C)c2c1,64*,?,21*,-2%,?,5%
CCN(C(=O)CSc1nccc(=O)[nH]1)C1CCCCC1,·,·,·,18%,·,-2%
COC(=O)C1=C(c2ccc(-c3ccccc3)c(F)c2)C[C@@H]2CC[C@H]1N2C(=O)N1CCC(C)CC1,·,?,·,-15%,?,4%
C/C(=N\S(=O)(=O)c1ccc(C)cc1)NC(=S)Nc1ccccc1,-4,18%,-1,0%,1%,5%
Cc1cc(C(=O)N/N=C/c2cccc(Cl)c2Cl)no1,76*,·,38*,14%,62%,-7%
CCOC(=O)c1cnc(SCc2ccccc2)nc1N,109*,·,47*,4%,147%,-2%
Cc1ccc(Cc2c(-c3ccccc3)nc3cc(C)c(Br)c(C)n23)cc1,·,·,·,-7%,·,·
CCCCC1C2C(=O)N(c3ccccc3)C(=O)C2ON1c1ccccc1 (stereo unspecified),9,-31%,-1,-1%,26%,1%
Cc1n[nH]c(=O)c2c(NC(=O)CSc3nncs3)oc(C)c12,·,19%,·,0%,-11%,11%
